Records with an inconclusive call do not appear. The source made the active and inactive calls. Rule for the calls, unless noted: active = hit-call score of the fitted dose curve at least 0.9, where 1 is the maximum; inactive = score below 0.9.
Tests used:
[1] = APR_HepG2_CellCycleArrest_1hr: Apredica 1-hour HepG2 Assay for Cell Cycle Arrest (AID 2282666); conditions: high-content imaging, actives raise or lower the signal
Method in brief: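 HepG2 cells exposed for 1 h to 0.39–200 uM compound (0.5% DMSO). Fixed, Hoechst-stained nuclei imaged by ArrayScan; DNA content quantified by Cell Cycle analysis; bidirectional fit against DMSO.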

[2] = APR_HepG2_MicrotubuleCSK_1hr: Apredica 1-hour HepG2 Assay for Microtubule CSK Stabilty (AID 2282669); conditions: HepG2 microtubule cytoskeleton imaging, actives raise or lower the signal
Method in brief: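 HepG2 cells exposed 1 h to 0.39–200 uM compound (0.5% DMSO, duplicates), then formaldehyde-fixed, permeabilized and immunostained for alpha-tubulin with Hoechst nuclei. Imaged by ArrayScan high-content analysis; bidirectional fit versus DMSO.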

[3] = APR_HepG2_P-H2AX_1hr: Apredica 1-hour HepG2 Assay for H2AX Phosphorylation (AID 2282673); conditions: high-content imaging, actives raise or lower the signal
Method in brief: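 HepG2 dosed 1 hr at 0.39-200 uM (0.5% DMSO final), duplicate. Fixed in 3.7% formaldehyde, Triton permeabilized, immunostained for phospho-histone H2A.x (1:200) with Hoechst 33342; ArrayScan 20x imaging, bidirectional fit vs DMSO.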

[4] = APR_HepG2_MitoMembPot_1hr: Apredica 1-hour HepG2 Assay for Mitochondrial Membrane Potential (AID 2282675); conditions: imaging, actives raise or lower the signal
Method in brief: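 HepG2 cells dosed 1 hour with 0.39–200 uM compound in duplicate, 0.5% DMSO final. MitoTracker Red CMXRos (250 nM, 30 min) loaded before formaldehyde fixation; fluorescence quantified by high-content imaging, bidirectional fitting versus DMSO.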

[5] = APR_HepG2_CellCycleArrest_24hr: Apredica 24-hour HepG2 Assay for Cell Cycle Arrest (AID 2282905); conditions: imaging, actives raise or lower the signal;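 note: cell cycle arrest scored as ratio of 2N to 4N nuclear DNA content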
Method in brief: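 Cell cycle arrest is scored from nuclear DNA content measured by high-content imaging of Hoechst 33342-stained HepG2 cells following 24-hour treatment at ten concentrations up to 200 uM, with DMSO as baseline.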

[6] = APR_HepG2_StressKinase_1hr: Apredica 1-hour HepG2 Assay for Stress Kinase (AID 2282906); conditions: HepG2 stress kinase (phospho-c-Jun) imaging, actives raise or lower the signal
Method in brief: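 HepG2 cells dosed 0.39-200 uM (0.5% DMSO) for 1 h, then formaldehyde-fixed. Stress kinase read by phospho-c-Jun immunofluorescence using high-content imaging; bidirectional fit vs DMSO.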

[7] = APR_HepG2_NuclearSize_24hr: Apredica 24-hour HepG2 Assay for Nuclear Size (AID 2282907); conditions: high-content imaging, actives raise or lower the signal
Method in brief: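 Compounds in DMSO (final 0.5%) were added to human HepG2 hepatoma cells at ten concentrations up to 200 uM for 24 hr. Fixed nuclei were stained with Hoechst 33342, and nuclear diameter was quantified from automated images.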

[8] = APR_HepG2_CellLoss_24hr: Apredica 24-hour HepG2 Assay for Cell Loss (AID 2282908); conditions: high-content imaging;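 for AC50: fit in both directions so a hit may be cell loss or gain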
Method in brief: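 Cell number is quantified by fluorescence imaging of Hoechst 33342-stained nuclei following dosing at 0.39–200 uM in 0.5% DMSO. Curves are fitted in both directions from the DMSO baseline.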

[9] = APR_HepG2_MicrotubuleCSK_24hr: Apredica 24-hour HepG2 Assay for Microtubule CSK Stabilty (AID 2282909); conditions: HepG2 microtubule cytoskeleton imaging, actives raise or lower the signal
Method in brief: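 Steps: dose HepG2 for 24 h (0.39–200 uM, 0.5% DMSO); fix 30 min in 3.7% formaldehyde at room temperature; permeabilize; stain alpha-tubulin 60 min; image microtubule cytoskeleton at 20x. Signal change fitted in both directions relative to DMSO.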

[10] = APR_HepG2_MitoMembPot_24hr: Apredica 24-hour HepG2 Assay for Mitochondrial Membrane Potential (AID 2282911); conditions: imaging, actives raise or lower the signal
Method in brief: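 Human hepatoma HepG2 cultures received ten compound concentrations up to 200 uM for 24 hr. Membrane-potential dye signal, captured by automated fluorescence microscopy, was scored for gain or loss against DMSO controls.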

[11] = APR_HepG2_MitoMass_24hr: Apredica 24-hour HepG2 Assay for Mitochondrial Mass (AID 2282912); conditions: high-content imaging, actives raise or lower the signal
Method in brief: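 The liver line HepG2 was dosed in duplicate across a 0.39–200 uM series, with final DMSO held at 0.5% v/v, and harvested at 24 hr. High-content imaging measured mitochondrial dye staining.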

[12] = APR_HepG2_CellCycleArrest_72hr: Apredica 72-hour HepG2 Assay for Cell Cycle Arrest (AID 2282914); conditions: high-content imaging, actives raise or lower the signal
Method in brief: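 Cell cycle arrest in HepG2 was scored from nuclear DNA content after 72 hr compound treatment (0.39–200 uM). Activity, either gain or loss, was fitted against the DMSO baseline.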

[13] = APR_HepG2_NuclearSize_1hr: Apredica 1-hour HepG2 Assay for Nuclear Size (AID 2282670); conditions: high-content imaging, actives raise or lower the signal
Method in brief: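 HepG2 cells dosed 1 hr with 0.39–200 uM compound (0.5% DMSO), formaldehyde-fixed, Hoechst 33342-stained and imaged at 20x; nuclear diameter from nuclear stain, fitted bidirectionally against DMSO.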

[14] = APR_HepG2_p53Act_1hr: Apredica 1-hour HepG2 Assay for p53 Activation (AID 2282671); conditions: high-content imaging, actives raise or lower the signal
Method in brief: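 HepG2 cells treated 1 h with compound at 0.39–200 uM (10 concentrations, duplicate) in 0.5% DMSO. Formaldehyde-fixed, permeabilised cells immunostained for p53 with Hoechst 33342; high-content imaging, bidirectional fit versus DMSO.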

[15] = APR_HepG2_p53Act_24hr: Apredica 24-hour HepG2 Assay for p53 Activation (AID 2282913); conditions: high-content imaging, actives raise or lower the signal;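 note: p53 protein immunofluorescence averaged per cell in HepG2 with Hoechst nuclei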
Method in brief: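 Automated fluorescence imaging quantifies p53 immunostaining in HepG2 cells after a 24 hr exposure (0.39–200 uM, duplicate, 0.5% DMSO). Nuclei are located by Hoechst 33342 staining.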

[16] = APR_HepG2_MitoticArrest_24hr: Apredica 24-hour HepG2 Assay for Mitotic Arrest (AID 2282910); conditions: high-content imaging, actives raise or lower the signal
Method in brief: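 Compounds are dosed onto HepG2 cells across ten concentrations up to 200 uM for 24 hr. Cells are then fixed in 3.7% formaldehyde, permeabilised, and labelled for phospho-histone H3 and nuclei; images are scored by cell cycle analysis and fitted bidirectionally relative to DMSO.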

[17] = ACEA_ER_80hr: ACEA Biosciences xCELLigence Real-Time Cell Analysis on Estrogen Receptor Agonism for Proliferation (AID 2282667; active = hit-call score of the fitted dose curve at least 0.9, where 1 is the maximum); conditions: T47D proliferation, impedance (xCELLigence), 80 h
Method in brief: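 Cell-growth kinetics were measured by impedance in T47D cells treated continuously with compound (top 100 uM final, 1:4 steps, 8 points). Activity at 80 h was scored as signal gain over the DMSO baseline.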

[18] = APR_HepG2_CellLoss_1hr: Apredica 1-hour HepG2 Assay for Cell Loss (AID 2282668); conditions: high-content imaging;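 note: curves fitted both ways against DMSO so gain or loss of cells counts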
Method in brief: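 HepG2 cells were treated for 1 h with compound at 0.39–200 uM, in duplicate, in 0.5% DMSO. After formaldehyde fixation, Hoechst 33342-stained nuclei were imaged on an ArrayScan to count cells. Data were fitted bidirectionally versus DMSO.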

[19] = APR_HepG2_MitoticArrest_1hr: Apredica 1-hour HepG2 Assay for Mitotic Arrest (AID 2282672); conditions: high-content imaging, actives raise or lower the signal
Method in brief: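 HepG2 cells exposed 1 hr to compounds at 0.39–200 uM (0.5% v/v DMSO final), then fixed in 3.7% formaldehyde and immunostained for phospho-histone H3 with Hoechst 33342. Mitotic arrest scored by automated fluorescence imaging, fitted bidirectionally versus DMSO.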

[20] = APR_HepG2_MitoMass_1hr: Apredica 1-hour HepG2 Assay for Mitochondrial Mass (AID 2282674); conditions: high-content imaging, actives raise or lower the signal
Method in brief: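 HepG2 cells dosed 1 hr with 0.39-200 uM compound (0.5% DMSO), duplicate wells. Mitochondria stained with 250 nM MitoTracker Red CMXRos for 30 min before formaldehyde fixation, imaged at 20x by ArrayScan; bidirectional fit versus DMSO.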

Measured: AC50

Cc1nc(N(C)C)nc(OC(=O)N(C)C)c1C
not listed: [13] | [14] | [15] | [16] | [17] | [18] | [19] | [20]
inactive: all other assays above

N#CN=C1SCCN1Cc1ccc(Cl)nc1
not listed: [2] | [16] | [17] | [18] | [19] | [20]
inactive: all other assays above

Nc1c(Cl)c(Cl)nc(C(=O)O)c1Cl
not listed: [17] | [18] | [19] | [20]
inactive: all other assays above

Nc1cnn(-c2ccccc2)c(=O)c1Cl
not listed: [17] | [18] | [19] | [20]
inactive: all other assays above

COC(=O)N(C(=O)N1CO[C@@]2(C(=O)OC)Cc3cc(Cl)ccc3C2=N1)c1ccc(OC(F)(F)F)cc1
not listed: [1] | [2] | [20]
inactive: all other assays above

CCN(CC)c1nc(C)cc(OP(=S)(OC)OC)n1
not listed: [2] | [13] | [16] | [17] | [19]
inactive: all other assays above

O=C(Nc1ccccc1-c1ccc(Cl)cc1)c1cccnc1Cl
active: [10] 66.8 µM
not listed: [2] | [13] | [16] | [17] | [19]
inactive: all other assays above

COP(=O)(OC)O/C(C)=C/C(=O)N(C)C
not listed: [17] | [19] | [20]
inactive: all other assays above

COCC(C)N(C(=O)CCl)c1c(C)csc1C (configuration not stated)
active: [5] 109 µM | [8] 115 µM | [15] 92.6 µM
not listed: [17] | [18] | [19]
inactive: all other assays above

CCOc1nc(F)cc2nc(S(=O)(=O)Nc3c(Cl)cccc3Cl)nn12
not listed: [16] | [17] | [18]
inactive: all other assays above

COc1ccc(-c2ccccc2)cc1NNC(=O)OC(C)C
not listed: [16] | [20]
inactive: all other assays above

CCNP(=S)(OC)O/C(C)=C/C(=O)OC(C)C (configuration not stated)
not listed: [17] | [18] | [19] | [20]
inactive: all other assays above

CO/N=C(/C1=NOCCO1)c1ccccc1Oc1ncnc(Oc2ccccc2Cl)c1F
active: [17] 10.5 µM | [10] 0.309 µM
not listed: [13] | [16] | [18] | [20]
inactive: all other assays above

CC(C)Oc1cccc(NC(=O)c2ccccc2C(F)(F)F)c1
not listed: [2] | [13] | [17] | [19] | [20]
inactive: all other assays above

CCOc1cc(C(C)(C)C)ccc1C1COC(c2c(F)cccc2F)=N1 (configuration not stated)
active: [4] 100 µM | [10] 93.3 µM
not listed: [2] | [13] | [14] | [15] | [19]
inactive: all other assays above

CCOP(=O)(OCC)Oc1nc(Cl)c(Cl)cc1Cl
not listed: [2] | [16] | [17] | [19]
inactive: all other assays above

Reference: PubChem BioAssay (EPA / NIEHS)
